# Results taken from the supplement of paper PMC3334620.
# Over roughly 33,000 sequences, “E-score (-0.5 to 0.5)” has its median near -0.012; the highest 2% begin near 0.27. Only a selection was taken, and the highest values are over-represented in it overall.
# Target: T1, Vhr1 (UniProt P40522)
# T1 sequence: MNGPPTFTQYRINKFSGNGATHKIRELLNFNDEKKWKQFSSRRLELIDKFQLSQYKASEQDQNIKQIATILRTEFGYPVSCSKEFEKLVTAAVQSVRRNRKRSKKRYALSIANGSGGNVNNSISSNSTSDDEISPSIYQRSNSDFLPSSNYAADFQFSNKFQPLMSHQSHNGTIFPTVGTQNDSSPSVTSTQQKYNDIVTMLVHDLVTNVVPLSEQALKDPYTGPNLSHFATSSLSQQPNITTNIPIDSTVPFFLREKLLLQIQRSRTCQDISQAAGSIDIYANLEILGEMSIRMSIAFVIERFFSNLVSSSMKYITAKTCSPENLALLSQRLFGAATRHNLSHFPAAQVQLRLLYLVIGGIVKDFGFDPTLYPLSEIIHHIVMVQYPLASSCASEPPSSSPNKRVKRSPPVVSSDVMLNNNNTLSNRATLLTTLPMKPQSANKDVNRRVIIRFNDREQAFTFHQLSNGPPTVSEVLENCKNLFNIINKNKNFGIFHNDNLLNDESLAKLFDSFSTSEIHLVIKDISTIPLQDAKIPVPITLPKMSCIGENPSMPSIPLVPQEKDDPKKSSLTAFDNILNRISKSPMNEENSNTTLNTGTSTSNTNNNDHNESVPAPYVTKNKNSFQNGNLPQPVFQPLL
# Assay: PBM E-score (8-mer binding enrichment) (E-score (-0.5 to 0.5)); higher = stronger / more preferred TF binding
# Conditions: protein concentration: 200 nM; construct: GST-full length
# Procedure, shortened: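 Detection of bound protein used fluorescent anti-GST, with scans normalised by masliner. The proteins were GST-tagged yeast transcription factors applied at about 100-200 nM to universal all-10-mer Agilent arrays made double-stranded by primer extension. Each ungapped eight-base word, pooled with its reverse complement, was scored with an E-score from the Universal PBM Analysis Suite.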
row,Sequence,PBM E-score
1,ATATATAG,0.132
2,CGCGACCC,0.153
3,CGTGATCC,-0.0765
4,GGCCATAC,0.0276
5,CAACAATC,0.273
6,CGACAATA,0.0881
7,GATTCCGC,0.216
8,AAGAATAC,0.0498
9,AAAGATTT,-0.134
10,TACTCCGA,0.174
11,CATCATCC,0.119
12,GTGTGAGA,0.0943
13,ATCCATCA,0.289
14,CATGGACC,-0.0938
15,ATTTCTGA,-0.152
16,GCACTTTA,-0.249
17,CGTACCCA,0.16
18,CTGAGCCA,0.247
19,ACGACTCC,0.366
20,AGAGTCAG,0.399
21,CCATTGGG,-0.18
22,ATGAATCA,0.423

row,Sequence,PBM E-score
1,ATGGCTCA,0.293
2,GTCATCGA,0.205
3,GCTCCGAC,0.0683
4,GGCGACTA,0.212
5,AGTGACGG,0.00494
6,GTCGCGAC,0.379
7,GTAGGCGA,0.097
8,CGTCACTC,-0.0595
9,ATGAGTGG,0.162
10,AACCCGTT,-0.0686
11,GAGTCAGA,0.447
12,CGTCACGC,-0.208
13,GATCACGC,0.193
14,GGAATACA,0.0161
15,CATGAGTC,0.477
16,CGGTCACC,0.0171
17,ATATATCA,0.0989
18,CTCCATCC,-0.162
19,AAGTCATT,-0.0196
20,ACCGGACT,-0.0358
21,TTACCTAA,-0.0877
22,ACGGTAAT,-0.0641

row,Sequence,PBM E-score
1,ATCAAAGG,-0.0468
2,CGCAGTCC,0.0797
3,CTAGTCAG,0.247
4,ATAGTCAC,0.41
5,GGGCTGGA,-0.0152
6,ATCACAAC,0.00509
7,AGTGTGAC,0.209
8,CGTGTCAG,0.037
9,ATAAGAAG,-0.11
10,GTGATTGA,0.329
11,AGTGCACA,0.0902
12,GTACATAC,0.119
13,AGGTTGAA,-0.127
14,AATCACAG,0.27
15,ACCATGTA,0.261
16,AACAGACC,0.0701
17,AGTAGGCA,0.154
18,AAGACTCC,0.158
19,CCTCCCCC,-0.19
20,TGACTAAA,0.326
21,GAATCAAC,0.247
